Reference: PubChem BioAssay (NCATS)
Results filed as inconclusive are left out. A number with no mark means an inactive call. The source made the active and inactive calls. Calls come from the whole dose curve; as a rule, active = well fitted inhibition curve with a large enough effect; inconclusive = small, poorly fitted or top-dose-only effect; inactive = no such curve, though single readings can be large or run the other way.

biological target: Papain (Carica papaya) (UniProt P00784); assay: Primary qHTS assay for inhibitors of the protease papain (AID 1645873); details: papain Z-FR-AMC cleavage, AMC fluorescence; series mostly up to 49.8 µM; activity change, negative = inhibition: at the top concentration;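 note: papain turnover of Z-FR-AMC read as the AMC fluorescence gain over 10 min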
% is set by controls: 0 for no effect and ±100 for the full control effect; potency is the fitted concentration of half-maximal effect.

Sequence of Papain (Carica papaya) (P00784 whole entry, looked up): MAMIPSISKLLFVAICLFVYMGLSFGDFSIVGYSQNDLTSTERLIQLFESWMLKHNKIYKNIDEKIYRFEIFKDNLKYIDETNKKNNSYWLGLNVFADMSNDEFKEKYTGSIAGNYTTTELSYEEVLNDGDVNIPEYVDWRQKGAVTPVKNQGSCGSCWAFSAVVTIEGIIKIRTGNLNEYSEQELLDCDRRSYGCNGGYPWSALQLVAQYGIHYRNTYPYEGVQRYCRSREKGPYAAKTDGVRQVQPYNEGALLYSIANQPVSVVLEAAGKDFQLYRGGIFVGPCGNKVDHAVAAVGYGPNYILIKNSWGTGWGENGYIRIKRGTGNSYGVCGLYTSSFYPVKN

SMILES | activity change, negative = inhibition [%] | Potency
CSc1ccccc1N1CCN(CCCCCC(=O)NC2CCCc3ccccc32)CC1 (configuration not stated) | 0.81 | –
NCCCCC(=O)O | 7.47 | –
CCCCCCCCCCCCCCCCCCN(CCCCCCCCCCCCCCCCCC)CCCN(CCO)CCO | 8.01 | –
CC1OC1P(=O)(O)O (configuration not stated) | 12.2 | –
c1cnc2c(c1)ccc1cccnc12 | – | 15.8 µM (active)
COc1cccc(C(=O)NCCN2CCN(c3ccc(Cl)cc3)CC2)c1 | -11.3 | –
S=C(S)OC1CC2CC1C1CCCC21 (configuration not stated) | -12.9 | –
Cc1cc(NC2CCCCC2)nc(-n2nc(C)cc2C)n1 | 18.3 | –
CC(C)NC[C@@H](O)c1ccc(O)c(O)c1 | 14.5 | –
OC[C@H]1O[C@@H](n2cnc3c(NC4CCCCC4)ncnc32)[C@H](O)[C@@H]1O | 15 | –
COc1ccc(C(=O)/C(Cc2cc(OC)c(OC)c(OC)c2)=C(\C(=O)O)c2ccc3c(c2)OCO3)cc1 | -12.3 | –
Nc1ncnc2c1ncn2[C@@H]1O[C@H](COP(=O)(O)OP(=O)(O)OP(=O)(O)OP(=O)(O)OC[C@@H]2O[C@H](n3cnc4c(N)ncnc43)[C@@H](O)[C@H]2O)[C@@H](O)[C@H]1O | 12.5 | –
CN1C2CC(OC(=O)[C@H](CO)c3ccccc3)CC1C1OC12 (some centres not stated) | 0.63 | –
COc1ccccc1CN[C@@H]1CCCN[C@@H]1c1ccccc1 | 10.7 | –
CC(C)CC(NP(=O)(O)O[C@@H]1O[C@@H](C)[C@H](O)[C@@H](O)[C@H]1O)C(=O)NC(Cc1c[nH]c2ccccc12)C(=O)O (some centres not stated) | 18.3 | –
Nc1nc2c(ncn2[C@@H]2O[C@H](CO)[C@@H](O)[C@@H]2O)c(=O)[nH]1 | 0.09 | –
COc1ccc(-c2cc(=O)c3c(O)c(OC)c(OC)cc3o2)cc1O | 50.9 | –
